# From PubChem BioAssay
# Records with an inconclusive call do not appear. The source made the active and inactive calls. Cut-off read from the data, not from the text of the source, unless noted: active = inhibition above about 30%; inactive = the rest.
# Key:
# [1] = SK-BR-3 cell growth inhibitors, pilot screen, 24 h, human (AID 572;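 active = viability at or below 10% of carrier control in both of two separate runs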;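 note: compound exposure lasted between 18 and 24 h rather than exactly 24 h; 100% = carrier-treated control wells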); conditions: SK-BR-3 viability, CellTiter-Glo luminescence, at 10 µM, stronger effect = lower value
# [2] = HUVEC growth inhibition – cell-based, human, primary screen (AID 575;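 active = viability at or below 30% in both replicate assays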;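 note: 100% = median of untreated cell wells with 0.1% DMSO on each plate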); conditions: HUVEC proliferation, CellTiter-Glo luminescence, 72 h; at 10 µM; stronger effect = lower value
# [3] = growth inhibitors of H69AR lung tumor, primary screen, human, duplicate replicates (AID 580;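 active = viability at or under a set limit in both replicates, limit being median viability minus 3 SD, cut at about 48% in these data, passing the limit was not always enough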;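 note: 100% = mean luminescence of untreated wells and 0% = no signal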); conditions: H69AR lung tumor cells viability, ATP luminescence, 72 h; at 10 µM; stronger effect = lower value
# [4] = reversal of MRP1-mediated doxorubicin resistance, pilot screen, H69AR cells, doxorubicin co-treatment (AID 601;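 active = viability loss from added drug above about 55%, and viability with drug at most 40%, in both replicates, limit read from the data, passing the limit was not always enough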); conditions: CellTiter-Glo, 72 h, at 10 µM; for differential viability (reversal): stronger effect = higher value
# [5] = 384-well plate pilot, post-Golgi transport modulator project, inhibition of yeast transport mutant growth (AID 636; in the data active = inhibition above about 31%); conditions: absorbance 615 nm, about 18 h, stronger effect = higher value
# [6] = growth suppression of yeast trafficking mutant, preliminary HTS, modulators of trafficking downstream of Golgi apparatus project, 1536-format plate, OD 615 nm (AID 637); conditions: yeast transport mutant growth, absorbance 615 nm, 18 h; stronger effect = higher value
# [7] = OD615 S. cerevisiae growth inhibition, permissive medium, pilot counter-assay, permissive growth control for S. cerevisiae lifespan shortening project (AID 705;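 active = growth inhibition above 25% in both replicates, a cutoff set 3 SD above the mean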); conditions: OD615, 24 h, at 10 µM, stronger effect = higher value
# [8] = Restrictive medium S. cerevisiae growth inhibition, OD615, pilot screen of yeast lifespan reduction project, restrictive growth control (AID 706;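 active = growth inhibition above a set limit, 3 SD over mean compound inhibition, in both replicates, cut at about 43% in these data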;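 note: modified DeaD lifespan yeast strain shifted to restrictive glucose medium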); conditions: OD615, 48 h, at 10 µM, stronger effect = higher value
# [9] = viability gain of MRP-1-high H69AR cells under doxorubicin, pilot screen, MRP-1 activator project, CellTiter-Glo, duplicate (AID 807;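 active = viability increase at or above a cutoff of the median across tested compounds plus 3 SD, cut at about 8.5% in these data, passing the limit was not always enough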;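 note: compound pretreatment 18-22 h then 72 h combined with doxorubicin; 0% = doxorubicin alone and 100% = vehicle without doxorubicin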); conditions: H69AR viability with doxorubicin, CellTiter-Glo luminescence; at 10 µM; stronger effect = higher value
# [10] = growth suppression of beta-catenin knockout HCT116, pilot screen, human colon tumor cells (AID 823;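 active = cell viability at or below a set limit in both duplicate runs, the limit being the all-compound median minus 4 SD, cut at about 23% in these data, passing the limit was not always enough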;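 note: 0% = wells killed by 20 µM Hyamine and 100% = untreated DMSO cell wells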); conditions: CellTiter-Glo, 60 h, at 10 µM, stronger effect = lower value
# [11] = growth suppression of PTEN-deleted HCT116, pilot screen, cell-based, HCT116 clonal line, CellTiter-Glo (AID 824;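 active = viability at or below 27.92% in each of two runs, the all-compound median minus 4 SD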;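 note: 0% = 20 µM Hyamine control and 100% = vehicle cell control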); conditions: 60 h, at 10 µM, stronger effect = lower value
# [12] = inhibitors of the yeast RAM network, pilot screen, dse1pr::URA3 reporter, 5-FOA selection (AID 869;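 active = inhibition over a set limit, the all-compound mean plus 3 SD, in both replicate runs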;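 note: 0% = DMSO wells with no growth and 100% = 10 µM 1-NA-PP1 with full growth; RAM network block rescues cells from 5-FOA so hits raise OD615 growth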); conditions: S. cerevisiae dse1pr::URA3 5-FOA growth, OD615, 2 d; at 10 µM; stronger effect = higher value; strain carries analog-sensitive mutant Cbk1 kinase
# [13] = RAM signaling pathway blockade in yeast – S. cerevisiae, Pdr1DBD-CYC8 efflux-inhibited sensitized strain, primary screen (AID 1298;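 active = RAM network inhibition above 8.4% in each of two replicates, 3 SD over the compound average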;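 note: 0% = DMSO untreated cells without growth and 100% = 10 µM 1-NA-PP1 full growth; higher means more yeast growth rescued from 5-FOA killing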); conditions: S. cerevisiae cbk1-as DSE1-URA3 strain, 5-FOA growth OD615, 2 d; at 50 µM; stronger effect = higher value
# [14] = H69AR cells + 2 uM doxorubicin, measured here: viability with 2 uM doxorubicin, stronger effect = lower value
# [15] = H69AR cells, compound alone cytotoxicity
SMILES,viability [1],viability [2],viability [3],differential viability (reversal) ([4]; H69AR cells + 2 uM doxorubicin),"viability [4, 14]","viability [4, 15]",inhibition [5],inhibition [6],growth inhibition [7],growth inhibition [8],viability increase [9],viability [10],viability [11],inhibition [12],RAM network inhibition [13]
CC12CCC(C(=O)N3CCN(C(=O)C45CCC(C)(C(=O)O4)C5(C)C)CC3)(OC1=O)C2(C)C,109% (inactive),97.5% (inactive),105% (inactive),20.1% (inactive),84.7%,105%,-3.47% (inactive),-7.64% (inactive),-17% (inactive),-7.99% (inactive),-0.17% (inactive),102% (inactive),94.1% (inactive),1.42% (inactive),0.26% (inactive)
Cc1ccc(-c2cc(C(F)F)n3ncc(C(=O)N4CCN(c5ccccn5)CC4)c3n2)cc1,99.5% (inactive),49.2% (inactive),–,3.75% (inactive),52.2%,56%,-6.4% (inactive),6.5% (inactive),-6.85% (inactive),4.28% (inactive),-5.43% (inactive),54.3% (inactive),55.4% (inactive),-1.01% (inactive),6.29% (inactive)
O=C(CCCn1c(=O)[nH]c2ccsc2c1=O)N1CCN(c2ccccn2)CC1,89% (inactive),99.5% (inactive),101% (inactive),6.23% (inactive),94.5%,101%,-6.4% (inactive),-0.18% (inactive),-0.715% (inactive),2.48% (inactive),-4.76% (inactive),100% (inactive),–,2.25% (inactive),4.21% (inactive)
CCn1c(C(C#N)/C(=N\S(=O)(=O)c2cccs2)c2ccccc2)nc2ccccc21 (stereo not given),112% (inactive),96.2% (inactive),81.7% (inactive),-12.6% (inactive),94.3%,81.7%,0.26% (inactive),-1.15% (inactive),-26.8% (inactive),-15% (inactive),-3.19% (inactive),87.4% (inactive),90.2% (inactive),1.55% (inactive),5.16% (inactive)
CCOc1ccc(NS(=O)(=O)c2cc(Cl)ccc2OC)cc1,102% (inactive),91% (inactive),70.8% (inactive),-22.1% (inactive),92.9%,70.8%,-6.93% (inactive),-5.09% (inactive),-10.7% (inactive),-13.3% (inactive),-2.64% (inactive),75.1% (inactive),76.2% (inactive),0.335% (inactive),0.17% (inactive)
COCc1cc(C)nc(Nc2ccc(C)cc2C)c1C#N,70% (inactive),84.8% (inactive),104% (inactive),9.25% (inactive),95.1%,104%,-2.43% (inactive),2.46% (inactive),-9.57% (inactive),-2.85% (inactive),-4.12% (inactive),97.2% (inactive),90.6% (inactive),1.15% (inactive),0.15% (inactive)
Cc1ccc(-c2oc3ccccc3c(=O)c2O)cc1,78.5% (inactive),–,67.8% (inactive),-6.71% (inactive),74.5%,67.8%,-3.87% (inactive),-1.17% (inactive),-12.1% (inactive),-12.3% (inactive),-5.56% (inactive),10.2% (active),11.8% (active),2.66% (inactive),0.63% (inactive)
FC(F)(F)c1cc(-c2ccco2)nc(NCc2ccco2)n1,119% (inactive),101% (inactive),62.2% (inactive),-15.6% (inactive),77.8%,62.2%,-2.7% (inactive),24.2% (inactive),3.24% (inactive),-11.4% (inactive),-6.31% (inactive),–,59.1% (inactive),1.14% (inactive),-0.41% (inactive)
Cc1ccc(C(=O)Nc2ccc(Cl)cn2)cc1S(=O)(=O)N1CCOCC1,90% (inactive),78.3% (inactive),81.5% (inactive),-11.5% (inactive),93%,81.5%,0.39% (inactive),5% (inactive),-3.23% (inactive),0.715% (inactive),1.52% (inactive),86.4% (inactive),79.9% (inactive),1.39% (inactive),5.97% (inactive)
CCNc1ccc(C(=O)OCC)cc1NC(=O)c1cc(S(=O)(=O)N2CCOCC2)ccc1C,108% (inactive),83.3% (inactive),98.5% (inactive),8.02% (inactive),90.5%,98.5%,2.99% (inactive),5.41% (inactive),-9.95% (inactive),-3.6% (inactive),-5.71% (inactive),–,87.1% (inactive),0.96% (inactive),8.14% (inactive)
CCCc1cc(=O)oc2cc(C)cc(OC(=O)c3ccco3)c12,97% (inactive),62.2% (inactive),95.8% (inactive),9.31% (inactive),86.5%,95.8%,-6.93% (inactive),-7.82% (inactive),-7.19% (inactive),-12.2% (inactive),-1.16% (inactive),96.7% (inactive),80.6% (inactive),3.94% (inactive),4.75% (inactive)
